Source: PubChem (several laboratories)
Only some compounds are listed: those with a hit (about 4.2% of all), similar ones and a draw of the others.
TIM10 inh = growth inhibitors of isogenic TIM10 control yeast, primary screen, counter-screen for tim10-1 yeast inhibitor project, luminescence, uHTS | 1.4% of 330,000 active | inhibition, % at 10 µM | S. cerevisiae TIM10 strain growth, BacTiter-Glo luminescence, 24 h;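 active = inhibition of 40% or more at the single tested concentration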;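 note: wild-type TIM10 isogenic control strain grown at permissive 25 °C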
tim23-1 inh = growth inhibitors of tim23-1 mutant yeast, primary screen, luminescence, uHTS; S. cerevisiae tim23-1 growth, BacTiter-Glo luminescence, 24 h; AID 463212, 2010; inhibition, % at 20 µM; 1.3% of 330,000 active;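 active = growth inhibition of the mutant yeast at or above 50%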;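 note: temperature-sensitive mutant grown at 25 °C; plate controls were DMSO-treated mutant yeast for no effect and medium wells lacking yeast for full effect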
V-ATPase pH = regulators of yeast V-ATPase proton pumping, primary screen, pHLuorin cytosolic pH fluorescence | response, % at 10 µM | S. cerevisiae | 0.37% of 350,000 active | AID 504577, 2011; in the data active = response mostly above about 7.3%, no sharp cut-off; inactive = mostly below about 5.4%; note: actives read high
tim10-1 inh = growth inhibitors of tim10-1 mutant yeast, primary screen, luminescence, uHTS; S. cerevisiae tim10-1 ts strain growth, BacTiter-Glo, 24 h; inhibition, % at 20 µM; 2.2% of 330,000 active;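 active = inhibition of at least 40%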;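 note: mutant grown at 25 °C; 0% = DMSO wells with yeast and 100% = wells holding no yeast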
NALP1 inh = NALP1 inflammasome inhibitors in reconstituted yeast, colorimetric, S. cerevisiae, triplicate retest. 0.61% of 280,000 active. AID 2071, 2009. S. cerevisiae NALP1/ASC/caspase-1 growth, X-gal OD620, 72 h. inhibition, % at 10 µM; in the data active = inhibition mostly above about 24%, no sharp cut-off; inactive = mostly below about 32%
NALP3 yeast inh = NALP3 inflammasome inhibitors in reconstituted yeast, primary screen, luminescence, uHTS; AID 2825, 2010; inhibition, % at 10 µM; 0.39% of 330,000 active; Yeast reconstituted NLRP3/ASC/caspase-1, beta-gal luminescence, 24 h;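 active = inhibition of 50% or more; inactive = inhibition below 50%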;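 note: plate controls were induced DMSO wells for no effect and uninduced yeast grown without galactose for full effect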
tim10-1 conf = growth inhibitors of tim10-1 mutant yeast, confirmation, single concentration, luminescence, S. cerevisiae; S. cerevisiae tim10-1 ts strain growth, BacTiter-Glo, 24 h; inhibition, % at 20 µM; shares compounds with tim10-1 inh; 56% of 7,400 active;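 active = inhibition of yeast growth at or above a set limit in either of two repeat tests at 20 µM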;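 note: tim10-1 mutant grown at permissive 25 °C to find synthetic lethal compounds; 0% = DMSO yeast wells and 100% = medium wells without yeast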
Active calls of the source: *.

`C=CCc1c(C)nc(-c2ccccc2)nc1N/N=C/c1ccccc1` gave TIM10 inh 33, tim23-1 inh 36, V-ATPase pH -1, tim10-1 inh 46*, NALP1 inh 7, NALP3 yeast inh 14 and tim10-1 conf 32*.
For Cc1nc(-c2ccc3c(c2)OCO3)cs1 the results were TIM10 inh -1, tim23-1 inh 8, V-ATPase pH 5, tim10-1 inh -8, NALP1 inh 15 and NALP3 yeast inh 16.
`C/C(=N\NC(=O)CNc1cccc(C)c1)c1ccc(Br)s1` gave TIM10 inh 34, tim23-1 inh 40, V-ATPase pH -1, tim10-1 inh 40*, NALP1 inh -24, NALP3 yeast inh 18 and tim10-1 conf 22.
For CCn1ccnc1CN(C)Cc1cn(-c2cc(C)ccc2C)nc1-c1ccccc1 the results were TIM10 inh 27, tim23-1 inh 31, V-ATPase pH -3, tim10-1 inh 42*, NALP1 inh -8, NALP3 yeast inh 29 and tim10-1 conf 17.
For CN(Cc1ccon1)C(=O)C1CCN(C2CCN(CCCc3ccccc3)CC2)CC1 the results were TIM10 inh -33, tim23-1 inh -49, V-ATPase pH -3, tim10-1 inh -31, NALP1 inh 11 and NALP3 yeast inh 15.
`CCc1nc(N2CCN(C(=O)c3ccco3)CC2)c(C#N)c2c1COC(C)(C)C2` gave TIM10 inh 14, tim23-1 inh 30, V-ATPase pH 1, tim10-1 inh 26, NALP1 inh 21 and NALP3 yeast inh 23.
`Nc1[nH]c(=O)[nH]c(=O)c1N=Nc1ccc(C(=O)O)cc1` gave TIM10 inh -17, tim23-1 inh 1, V-ATPase pH 2, tim10-1 inh 14, NALP1 inh 11 and NALP3 yeast inh 22.
For Nc1cc2c(cc1C(=O)c1ccc(Cl)cc1)OCCO2 the results were TIM10 inh 31, tim23-1 inh 39, V-ATPase pH -2, tim10-1 inh 41*, NALP1 inh 14, NALP3 yeast inh 14 and tim10-1 conf 33*.
For CCOC(=O)c1c(NC(=O)CSc2nnnn2C)sc(C)c1C the results were TIM10 inh 15, tim23-1 inh 12, V-ATPase pH 2, tim10-1 inh 18, NALP1 inh 8 and NALP3 yeast inh 15.
For Cc1cc2c(cc1C)C(c1cc(Br)ccc1F)CC(=O)N2 (centres undefined) the results were TIM10 inh 9, tim23-1 inh 25, V-ATPase pH 0, tim10-1 inh 45*, NALP1 inh 24, NALP3 yeast inh 14 and tim10-1 conf 28.
For COc1ccccc1/C=C/[C@@H]1C[C@H]2CN(Cc3cccc(Cl)c3)C(=O)[C@]23CCCN13 the results were TIM10 inh 20, tim23-1 inh 27, V-ATPase pH 2, tim10-1 inh 43*, NALP1 inh -6, NALP3 yeast inh 13 and tim10-1 conf 26.
Screening CCCCNC(=O)CCc1nc2cccnc2n1Cc1ccccc1 returned TIM10 inh -2, tim23-1 inh 6, V-ATPase pH 0, tim10-1 inh -1, NALP1 inh 8 and NALP3 yeast inh 9.
`O=c1c2ccccc2nc(SCc2cn3ccsc3n2)n1-c1ccc(F)cc1` gave TIM10 inh 18, tim23-1 inh 32, V-ATPase pH 4, tim10-1 inh 43*, NALP1 inh 22, NALP3 yeast inh 4 and tim10-1 conf 19.
`Cc1cccc(NS(=O)(=O)c2ccc3oc(=O)ccc3c2)c1C` gave TIM10 inh 30, tim23-1 inh 30, V-ATPase pH 0, tim10-1 inh 22, NALP1 inh -27 and NALP3 yeast inh 15.
Screening O=C(C1=C(O)C(=O)N(CC2CCCO2)C1c1cccc(Cl)c1)c1ccco1 (centres undefined) returned TIM10 inh -28, tim23-1 inh -19, V-ATPase pH 2, tim10-1 inh -20, NALP1 inh 13 and NALP3 yeast inh -14.
Cc1cccc(-n2c(-c3csc(C)c3)n[nH]c2=S)c1 was read as TIM10 inh 7, tim23-1 inh 19, V-ATPase pH 9, tim10-1 inh 41*, NALP1 inh -19, NALP3 yeast inh 12 and tim10-1 conf 14.
`Cc1[nH]c(C)c(S(=O)(=O)N2CCN(c3ccccc3F)CC2)c1C(=O)N1CCCCC1` gave TIM10 inh 3, tim23-1 inh -7, V-ATPase pH -2, tim10-1 inh 1, NALP1 inh 8 and NALP3 yeast inh -11.
Cc1c(CCOC(=O)C23CC4(C)CC(C)(CC(C)(C4)C2)C3)sc[n+]1CC(=O)c1ccccc1 was read as TIM10 inh 11, tim23-1 inh 20, V-ATPase pH 1, tim10-1 inh 28, NALP1 inh 17 and NALP3 yeast inh 7.
For Cc1cc(C(=O)CN2C(=O)C(=O)N(CCC3=CCCCC3)C2=O)c(C)n1C the results were TIM10 inh 9, tim23-1 inh 40, tim10-1 inh 4 and NALP3 yeast inh -2.
For CN1CCN(S(=O)(=O)c2ccc(NC(=O)c3ccccc3Cl)cc2)CC1 the results were TIM10 inh -6, tim23-1 inh 6, V-ATPase pH 1, tim10-1 inh -14, NALP1 inh -32 and NALP3 yeast inh 10.
For O=C(NC(=S)NNC(=O)c1ccccc1[N+](=O)[O-])c1ccc(Br)cc1 the results were TIM10 inh 36, tim23-1 inh 49, V-ATPase pH -3, tim10-1 inh 41*, NALP1 inh -3, NALP3 yeast inh 30 and tim10-1 conf 44*.
`COc1ccc(C(=O)c2cnc(/N=C/N(C)C)s2)cc1` gave TIM10 inh 28, tim23-1 inh 15, V-ATPase pH -5, tim10-1 inh 44*, NALP1 inh 24, NALP3 yeast inh -1 and tim10-1 conf 36*.
Screening CCOC(=O)N1C(=O)[C@@](c2ccc(Cl)cc2)(C(C)C)N1C(=O)OCC returned TIM10 inh -10, tim23-1 inh -16, V-ATPase pH 2, tim10-1 inh 44*, NALP1 inh 19, NALP3 yeast inh 23 and tim10-1 conf 45*.
CCCCCc1ccc(OCCCC[n+]2ccccc2)c(CCCCC)c1 was read as TIM10 inh -295, tim23-1 inh -24, V-ATPase pH 0, tim10-1 inh 43*, NALP1 inh 8, NALP3 yeast inh 15 and tim10-1 conf 32*.
O=C(c1ccc(Cl)s1)N1CCc2ccccc21 was read as TIM10 inh 6, tim23-1 inh 16, V-ATPase pH -1, tim10-1 inh 12, NALP1 inh 10 and NALP3 yeast inh 28.
